# Where “and” joins values, the source holds several entries; their conditions need not be identical. Identical values can stand only once. Where a structure was tested more than once in an assay, its records may differ in their call. Calls of active or inactive are those of the source. How the source made its calls: active means hit-call score of the fitted dose curve at least 0.9, where 1 is the maximum; inactive means score below 0.9.
# Read-out: DNA damage-inducible transcript 3 (DDIT3), DDIT3 (gene 1649)
# Experiment: LTEA_HepaRG_DDIT3: Life Technologies and Expression Analysis (LTEA) Assay for DNA damage-inducible transcript 3 (DDIT3) using HepaRG (AID 2283488)
# Settings: mRNA level, 48 h; actives raise or lower the signal
# Outline: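 Changes in DDIT3 transcript, in either direction relative to 0.5% DMSO vehicle, were quantified by TaqMan qRT-PCR after 48 h chemical exposure of HepaRG cells at 8 concentrations, maximum 100 uM.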
Compound,outcome,AC50
CNC(=S)S,inactive,
C=CCC1=C(C)C(OC(=O)C2C(C=C(C)C)C2(C)C)CC1=O (stereo not drawn),inactive,
CCc1nn(C)c(C(=O)NCc2ccc(C(C)(C)C)cc2)c1Cl,,0.738 µM (active)
C=CCC1=C(C)[C@@H](OC(=O)[C@@H]2[C@@H](C=C(C)C)C2(C)C)CC1=O,inactive,
COc1nc(NC(C)C)nc(NC(C)C)n1,inactive,

# Read-out: Pro-epidermal growth factor (Homo sapiens) (UniProt P01133)
# Experiment: LTEA_HepaRG_EGF: Life Technologies and Expression Analysis (LTEA) Assay for Epidermal growth factor (EGF) using HepaRG (AID 2283489)
# Settings: mRNA level, 48 h; actives raise or lower the signal
# Outline: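 EGF transcript measured by Fluidigm TaqMan qRT-PCR with three housekeeping genes for normalization, 48 h after dosing HepaRG cultures in duplicate (top 100 uM, half-log steps, 0.5% DMSO vehicle). Gain or loss relative to DMSO fitted.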
row,Compound,outcome
1,O=C(Nc1ccccc1)Nc1ccnc(Cl)c1,inactive
2,O=C(O)COc1nc(Cl)c(Cl)cc1Cl,inactive
3,CCCCNC(=O)OCC#CI,inactive
4,C=CC1(C)OC(=O)N(c2cc(Cl)cc(Cl)c2)C1=O (stereo not drawn),inactive
5,N#CC(CCc1ccc(Cl)cc1)(Cn1cncn1)c1ccccc1 (stereo not drawn),inactive
6,COC(=O)C=C(C)OP(=O)(OC)OC,inactive
7,C=CCC1=C(C)[C@@H](OC(=O)[C@@H]2[C@@H](C=C(C)C)C2(C)C)CC1=O,inactive

# Read-out: Early growth response protein 1 (EGR1) transcription factor, EGR1 (gene 1958)
# Experiment: LTEA_HepaRG_EGR1: Life Technologies and Expression Analysis (LTEA) Assay for Early growth response protein 1 (EGR1) transcription factor using HepaRG (AID 2283490)
# Settings: mRNA level, 48 h; actives raise or lower the signal
# Outline: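 Differentiated human HepaRG cells in serum-free induction medium were exposed in duplicate for 48 h to eight concentrations (top 100 uM, half-log steps) in 0.5% DMSO. EGR1 mRNA was quantified by qRT-PCR, normalized to ACTB, GAPDH and POLR2A, and fitted bidirectionally versus DMSO.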
Compound,AC50,outcome
O=C(Nc1ccccc1)Nc1ccnc(Cl)c1,84.6 µM (active),
O=C(O)c1nc(Cl)ccc1Cl,,inactive
O=C(O)COc1nc(Cl)c(Cl)cc1Cl,,inactive
CC(Oc1ccc(Cl)cc1Cl)C(=O)O (stereo not drawn),,inactive
CCCCNC(=O)OCC#CI,,inactive
COc1ccc(C(c2ccc(OC)cc2)C(Cl)(Cl)Cl)cc1,73 µM (active),
CCNc1nc(Cl)nc(NCC)n1,,inactive
C=CC1(C)OC(=O)N(c2cc(Cl)cc(Cl)c2)C1=O (stereo not drawn),,inactive
CCOC(=O)CC(SP(=S)(OC)OC)C(=O)OCC (stereo not drawn),,inactive
Fc1ccc(Oc2ccnc3cc(Cl)cc(Cl)c23)cc1,,inactive
OC(c1ccc(Cl)cc1)(c1cncnc1)c1ccccc1Cl (stereo not drawn),,inactive
N#CC(CCc1ccc(Cl)cc1)(Cn1cncn1)c1ccccc1 (stereo not drawn),79.3 µM (active),
N#Cc1nn(-c2c(Cl)cc(C(F)(F)F)cc2Cl)c(N)c1S(=O)C(F)(F)F (stereo not drawn),13.2 µM (active),
CC1COC(Cn2cncn2)(c2ccc(Oc3ccc(Cl)cc3)cc2Cl)O1 (stereo not drawn),63.2 µM (active),
COP(=S)(OC)Oc1nc(Cl)c(Cl)cc1Cl,,inactive
CCCN(CCC)c1c([N+](=O)[O-])cc(S(N)(=O)=O)cc1[N+](=O)[O-],93.2 µM (active) and 83.6 µM (active) and 78.9 µM (active),
COC(=O)C=C(C)OP(=O)(OC)OC,50 µM (active),
CS/C(C)=N/OC(=O)N(C)SN(C)C(=O)O/N=C(\C)SC,,inactive
CCOP(=S)(OCC)SCn1c(=O)oc2cc(Cl)ccc21,,inactive
COC(=O)C(C)Oc1ccc(Oc2ccc(Cl)cc2Cl)cc1 (stereo not drawn),,inactive
CNC(=S)S,,inactive
C=CCC1=C(C)C(OC(=O)C2C(C=C(C)C)C2(C)C)CC1=O (stereo not drawn),64.1 µM (active) and 71.1 µM (active) and 50 µM (active),
CCc1nn(C)c(C(=O)NCc2ccc(C(C)(C)C)cc2)c1Cl,50 µM (active),
C=CCC1=C(C)[C@@H](OC(=O)[C@@H]2[C@@H](C=C(C)C)C2(C)C)CC1=O,,inactive
COc1nc(NC(C)C)nc(NC(C)C)n1,,inactive

# Read-out: Ezrin (EZR), EZR (gene 7430)
# Experiment: LTEA_HepaRG_EZR: Life Technologies and Expression Analysis (LTEA) Assay for Ezrin (EZR) using HepaRG (AID 2283491)
# Settings: mRNA level, 48 h; actives raise or lower the signal
# Outline: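 Read-out is EZR transcript level by qRT-PCR, normalized to three housekeeping genes and fitted bidirectionally against the DMSO control. Human HepaRG cells received test chemicals for 48 h at eight half-log concentrations up to 100 uM in 0.5% DMSO.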
Compound,AC50,outcome
O=C(Nc1ccccc1)Nc1ccnc(Cl)c1,79.5 µM (active),
O=C(O)c1nc(Cl)ccc1Cl,,inactive
O=C(O)COc1nc(Cl)c(Cl)cc1Cl,,inactive
CC(Oc1ccc(Cl)cc1Cl)C(=O)O (stereo not drawn),,inactive
CCCCNC(=O)OCC#CI,,inactive
COc1ccc(C(c2ccc(OC)cc2)C(Cl)(Cl)Cl)cc1,79.8 µM (active),
CCNc1nc(Cl)nc(NCC)n1,,inactive
C=CC1(C)OC(=O)N(c2cc(Cl)cc(Cl)c2)C1=O (stereo not drawn),,inactive
CCOC(=O)CC(SP(=S)(OC)OC)C(=O)OCC (stereo not drawn),,inactive
Fc1ccc(Oc2ccnc3cc(Cl)cc(Cl)c23)cc1,,inactive
OC(c1ccc(Cl)cc1)(c1cncnc1)c1ccccc1Cl (stereo not drawn),,inactive
N#CC(CCc1ccc(Cl)cc1)(Cn1cncn1)c1ccccc1 (stereo not drawn),50 µM (active),
N#Cc1nn(-c2c(Cl)cc(C(F)(F)F)cc2Cl)c(N)c1S(=O)C(F)(F)F (stereo not drawn),29.3 µM (active),
CC1COC(Cn2cncn2)(c2ccc(Oc3ccc(Cl)cc3)cc2Cl)O1 (stereo not drawn),0.479 µM (active),
COP(=S)(OC)Oc1nc(Cl)c(Cl)cc1Cl,,inactive
CCCN(CCC)c1c([N+](=O)[O-])cc(S(N)(=O)=O)cc1[N+](=O)[O-],95.9 µM (active) and 78 µM (active),inactive
COC(=O)C=C(C)OP(=O)(OC)OC,,inactive
CS/C(C)=N/OC(=O)N(C)SN(C)C(=O)O/N=C(\C)SC,,inactive
CCOP(=S)(OCC)SCn1c(=O)oc2cc(Cl)ccc21,,inactive
COC(=O)C(C)Oc1ccc(Oc2ccc(Cl)cc2Cl)cc1 (stereo not drawn),,inactive
CNC(=S)S,,inactive
C=CCC1=C(C)C(OC(=O)C2C(C=C(C)C)C2(C)C)CC1=O (stereo not drawn),,inactive
CCc1nn(C)c(C(=O)NCc2ccc(C(C)(C)C)cc2)c1Cl,,inactive
C=CCC1=C(C)[C@@H](OC(=O)[C@@H]2[C@@H](C=C(C)C)C2(C)C)CC1=O,,inactive
COc1nc(NC(C)C)nc(NC(C)C)n1,,inactive

# Reference: PubChem BioAssay (EPA / NIEHS)
